# Several values for one entry are separate records, joined by “and”; a condition that tells them apart may be missing. Equal values may be shown once. For some assays here: Potency and affinity values are given separately. Where a structure was tested more than once in an assay, its records may differ in their call. Activity calls are given as the source filed them. Entries that show only a call come without a potency. Unless noted, no rule for the calls is given here.
# Assays:
# [1] = antimalarial activity against Dd2 strain (AID 2302;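 active = growth inhibition above 50% at the single 2 µM test dose, taken to imply half-maximal potency below 2 µM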); details: P. falciparum Dd2 in RBCs, LDH growth readout, 72 h; at 2 µM; stronger effect = higher value
# [2] = HepG2 cytotoxicity, primary screen, cytotoxicity control for P. falciparum antimalarial project, cell-based, ATP luminescence (AID 2303;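 active = inhibition above 50%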); details: HepG2 viability, 24-48 h, at 10 µM, stronger effect = higher value
# [3] = target: L-lactate dehydrogenase (Plasmodium falciparum (isolate CDC / Honduras)) (UniProt Q27743); experiment: PfLDH activity inhibition – cell lysate, 3D7 strain, counter-screen for P. falciparum growth inhibition project (AID 2304); details: P. falciparum 3D7 crude extract, LDH APAD/NBT absorbance; at 2 µM; stronger effect = higher value
# L-lactate dehydrogenase (Plasmodium falciparum (isolate CDC / Honduras)), sequence (Q27743 whole entry, looked up): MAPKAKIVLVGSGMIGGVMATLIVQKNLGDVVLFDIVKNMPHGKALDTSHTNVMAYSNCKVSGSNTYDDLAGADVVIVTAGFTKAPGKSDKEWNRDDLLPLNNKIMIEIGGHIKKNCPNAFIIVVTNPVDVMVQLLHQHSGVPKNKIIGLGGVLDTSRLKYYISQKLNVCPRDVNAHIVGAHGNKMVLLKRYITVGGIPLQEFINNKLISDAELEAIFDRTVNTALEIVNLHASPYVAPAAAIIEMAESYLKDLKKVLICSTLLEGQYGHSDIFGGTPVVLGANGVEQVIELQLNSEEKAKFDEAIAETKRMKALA
# [4] = inhibition of 3D7 malaria parasite growth – strain 3D7 (AID 2306); details: P. falciparum 3D7 erythrocytic growth, LDH absorbance, 72 h; at 2 µM; stronger effect = higher value
# [5] = target: Calcium-dependent protein kinase 1 (Plasmodium falciparum (isolate 3D7)) (UniProt P62344); experiment: PfCDPK1 kinase inhibitors, biochemical, TCAMS library (AID 1159585; cut-off not given, nearly all actives have IC50 up to about 0.98 µM;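 also: inhibitors leave more ATP so luminescence rises with inhibition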); details: recombinant PfCDPK1, Kinase-Glo ATP depletion luminescence
# Calcium-dependent protein kinase 1 (Plasmodium falciparum (isolate 3D7)), sequence (P62344 whole entry, looked up): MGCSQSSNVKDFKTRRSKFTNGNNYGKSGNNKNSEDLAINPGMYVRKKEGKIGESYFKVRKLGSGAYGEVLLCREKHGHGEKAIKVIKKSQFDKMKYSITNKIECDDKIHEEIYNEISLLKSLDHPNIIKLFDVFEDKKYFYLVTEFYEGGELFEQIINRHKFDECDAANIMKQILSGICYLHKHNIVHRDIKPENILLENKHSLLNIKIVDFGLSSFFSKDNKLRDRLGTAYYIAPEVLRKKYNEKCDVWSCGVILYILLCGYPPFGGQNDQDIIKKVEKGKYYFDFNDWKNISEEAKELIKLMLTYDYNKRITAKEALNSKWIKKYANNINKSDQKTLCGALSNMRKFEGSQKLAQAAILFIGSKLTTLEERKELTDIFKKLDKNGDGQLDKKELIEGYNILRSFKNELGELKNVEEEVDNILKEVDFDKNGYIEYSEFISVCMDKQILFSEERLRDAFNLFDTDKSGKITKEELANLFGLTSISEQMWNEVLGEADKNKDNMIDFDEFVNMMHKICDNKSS
# [6] = target: Plasmodium falciparum protein kinase 6 (PK6, PF3D7_1337100) (UniProt Q8IDW1); experiment: PfPK6 kinase inhibitors, biochemical, TCAMS library (AID 1159586); details: recombinant PfPK6, Kinase-Glo ATP depletion luminescence
# Plasmodium falciparum protein kinase 6 (PK6, PF3D7_1337100), sequence (Q8IDW1 1-305): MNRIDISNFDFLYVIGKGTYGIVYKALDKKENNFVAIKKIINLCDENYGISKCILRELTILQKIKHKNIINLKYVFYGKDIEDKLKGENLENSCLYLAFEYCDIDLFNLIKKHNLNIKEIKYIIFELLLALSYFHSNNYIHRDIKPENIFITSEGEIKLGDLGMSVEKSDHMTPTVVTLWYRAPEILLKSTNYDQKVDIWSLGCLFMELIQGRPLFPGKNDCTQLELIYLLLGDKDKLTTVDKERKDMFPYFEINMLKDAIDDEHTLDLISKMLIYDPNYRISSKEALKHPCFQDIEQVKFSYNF
# [7] = target: Protein kinase 7 (PK7), Plasmodium falciparum 3D7 (PF3D7_0213400) (UniProt Q7YTF7); experiment: inhibition of Plasmodium PK7 catalytic activity – biochemical, TCAMS antimalarial set, Kinase-Glo luminescence (AID 1159587); details: recombinant PfPK7, Kinase-Glo ATP depletion luminescence
# Protein kinase 7 (PK7), Plasmodium falciparum 3D7 (PF3D7_0213400), sequence (Q7YTF7 1-343): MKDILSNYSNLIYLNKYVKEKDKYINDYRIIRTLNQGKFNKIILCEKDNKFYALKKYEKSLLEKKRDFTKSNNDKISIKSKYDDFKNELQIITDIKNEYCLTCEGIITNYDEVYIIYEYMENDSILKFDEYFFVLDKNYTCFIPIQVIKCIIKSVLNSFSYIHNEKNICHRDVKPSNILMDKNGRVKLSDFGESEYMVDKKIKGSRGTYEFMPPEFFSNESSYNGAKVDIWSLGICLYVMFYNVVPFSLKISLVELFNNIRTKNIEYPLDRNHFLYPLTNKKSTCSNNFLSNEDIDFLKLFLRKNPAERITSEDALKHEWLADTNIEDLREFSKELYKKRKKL
# [8] = target: Calcium-dependent protein kinase 4 (Plasmodium falciparum (isolate 3D7)) (UniProt Q8IBS5); experiment: PfCDPK4 kinase inhibitors, biochemical, TCAMS library (AID 1159588; cut-off not given, nearly all actives have IC50 up to about 0.91 µM); details: recombinant PfCDPK4, Kinase-Glo ATP depletion luminescence
# Calcium-dependent protein kinase 4 (Plasmodium falciparum (isolate 3D7)), sequence (Q8IBS5 whole entry, looked up): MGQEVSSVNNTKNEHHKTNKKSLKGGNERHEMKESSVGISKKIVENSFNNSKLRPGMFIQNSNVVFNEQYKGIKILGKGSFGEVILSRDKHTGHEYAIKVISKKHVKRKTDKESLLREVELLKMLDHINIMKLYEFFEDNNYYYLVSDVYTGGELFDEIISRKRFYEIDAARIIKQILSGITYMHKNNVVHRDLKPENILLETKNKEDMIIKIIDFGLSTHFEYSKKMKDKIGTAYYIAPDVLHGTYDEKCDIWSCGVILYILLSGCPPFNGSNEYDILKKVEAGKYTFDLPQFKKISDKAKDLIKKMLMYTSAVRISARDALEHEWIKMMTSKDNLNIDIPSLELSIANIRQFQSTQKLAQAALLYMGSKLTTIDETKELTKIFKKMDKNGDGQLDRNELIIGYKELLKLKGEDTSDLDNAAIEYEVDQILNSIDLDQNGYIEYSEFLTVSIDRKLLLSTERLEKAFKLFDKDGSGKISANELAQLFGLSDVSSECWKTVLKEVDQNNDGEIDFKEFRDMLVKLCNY
SMILES,growth inhibition [1],inhibition [2],inhibition [3],growth inhibition [4],outcome [5],outcome [6],outcome [7],outcome [8]
O=C(NCCCCN1CC[C@@H]2c3cccc(O)c3CC[C@H]21)c1ccc(-c2ccccc2)cc1,50% (active),23% (inactive),2% (inactive),81% (active),inactive,inactive,inactive,inactive
O=C(c1ccc(Cl)cc1)N1CCOC(CCN2CCC(c3ccccc3)CC2)(c2ccc(Cl)c(Cl)c2)C1 (stereo not given),68% (active),19% (inactive),3% (inactive),98% (active),inactive,inactive,inactive,inactive
CN1CCC(C(=O)Nc2ccc(-c3cccc(-c4nc5ccc(C(F)(F)F)cc5[nH]4)c3)cc2)CC1,97% (active),28% (inactive),0% (inactive),100% (active),inactive,inactive,inactive,inactive
Cc1sc2ccc(Cl)cc2c1S(=O)(=O)Nc1ccc2nccc(N3C[C@@H](C)N[C@@H](C)C3)c2c1,100% (active),17% (inactive),0% (inactive),100% (active),inactive,inactive,inactive,inactive
Cn1nc(-c2ccc(CN[C@@H]3CCc4ccc(O)cc43)cc2)c2cnc(NCCCN3CCCC3)nc21,61% (active),8% (inactive),2% (inactive),101% (active),inactive,inactive,inactive,inactive
O=C1Nc2cccc3c2C1(CCCCN1CCC(c2cc4ccncc4[nH]2)CC1)CCC3 (stereo not given),-2% (inactive) and -4% (inactive),-1% (inactive) and -8% (inactive),-3% (inactive),97% (active) and 99% (active),inactive,inactive,inactive,inactive
O=C(C=Cc1ccc(C(=O)Nc2ccc(C3=NCCN3)cc2)cc1)Nc1ccc(C2=NCCN2)cc1,101% (active),-7% (inactive),3% (inactive),97% (active),inactive,inactive,inactive,inactive
O=C1c2cc(I)ccc2SC1c1ccccc1 (stereo not given),98% (active),-7% (inactive),-2% (inactive),96% (active),inactive,inactive,inactive,inactive
N#CC(CC(=O)c1ccc(Cl)cc1)c1cccc(F)c1 (stereo not given),4% (inactive),5% (inactive),4% (inactive),97% (active),inactive,inactive,inactive,inactive
O=C(CCCCCNC(=O)c1ccc(O)c(-c2ccc(Cl)c(Cl)c2)c1)NCCN1CCCCC1,1% (inactive),-4% (inactive),0% (inactive),93% (active),inactive,inactive,inactive,inactive
CCc1cn2c3c(cc(C(=O)N[C@@H](Cc4cc(F)cc(F)c4)[C@H](O)CNC4CC4)cc13)N(C)S(=O)(=O)CC2,99% (active),3% (inactive),0% (inactive),100% (active),inactive,inactive,inactive,inactive
CCCC(C)NC(=O)C(N)Cc1cccc(I)c1 (stereo not given),65% (active),11% (inactive),0% (inactive),95% (active),inactive,inactive,inactive,inactive
CC(=O)Nc1ccc(CN2Cc3ccc(NC(=O)Nc4ccc(Oc5ccccc5)cc4)cc3C2)s1,25% (inactive),9% (inactive),6% (inactive),91% (active),inactive,inactive,inactive,inactive
O=C(NCCCCN1CCC(c2ccc(OC(F)(F)F)cc2)CC1)c1ccc(NC(=O)c2ccc(Cl)cc2)cc1,98% (active),24% (inactive),-3% (inactive),99% (active),inactive,inactive,inactive,inactive
Cc1cccc2[nH]c(-c3cccc(-c4cccc(CNCCCN5CCCC5=O)c4)c3)nc12,76% (active),9% (inactive),2% (inactive),100% (active),inactive,inactive,inactive,inactive
Cc1cccc2[nH]c(-c3ccc(-c4ccc(CN5CCCCC5CO)cc4)cc3)nc12 (stereo not given),76% (active),32% (inactive),1% (inactive),100% (active),inactive,inactive,inactive,inactive
O=C(/C=C/c1ccc(Cl)c(Cl)c1)NCCCCCN1CCCN(C(=O)Nc2cccc(F)c2)CC1,4% (inactive),20% (inactive),-3% (inactive),97% (active),inactive,inactive,inactive,inactive
Clc1ccc2c(NCCNc3ccnc4cc(Cl)ccc34)ccnc2c1,96% (active),6% (inactive),-6% (inactive),101% (active),inactive,inactive,inactive,inactive
N#Cc1ccc2c(c1)CN(CCC1CCC(NC(=O)/C=C/c3c[nH]c4ccccc34)CC1)CC2 (stereo not given),24% (inactive) and 27% (inactive),10% (inactive) and 20% (inactive),-3% (inactive) and -9% (inactive),92% (active) and 97% (active),inactive,inactive,inactive,inactive
N#Cc1cccc(NC(=O)Nc2ccc(CC(=O)N3CCc4cc(Cl)c(N5CCN(C/C=C/c6ccccc6)CC5)cc43)cc2)c1,61% (active),-4% (inactive),-4% (inactive),91% (active),inactive,inactive,inactive,inactive

SMILES,growth inhibition [1],inhibition [2],inhibition [3],growth inhibition [4],outcome [5],outcome [6],outcome [7],outcome [8]
Cc1cc(N[C@@H](Cc2ccccc2)C(=O)NC2CCCC2)nc(NCCc2cccs2)n1,14% (inactive),-6% (inactive),-2% (inactive),99% (active),inactive,inactive,inactive,inactive
c1ccc(CN2CCC(NCc3ccc(-c4ccc(CNC5CCCC5)cc4)cc3)CC2)cc1,98% (active),24% (inactive),-4% (inactive),101% (active),inactive,inactive,inactive,inactive
Cc1[nH]c(C)c(-c2ccc(Oc3ccc(OC(F)(F)F)cc3)cc2)c(=O)c1Br,95% (active) and 97% (active),-4% (inactive) and -1% (inactive),1% (inactive) and 2% (inactive),96% (active),inactive,inactive,inactive,inactive
O=C(Nc1ccc(Cn2ncc(N3CCCNCC3)c(Cl)c2=O)cc1)Nc1ccc(-c2ccccc2)cc1,41% (inactive) and 51% (active),12% (inactive) and 10% (inactive),-2% (inactive) and 8% (inactive),93% (active),inactive,inactive,inactive,inactive
COc1ccc(NC(=O)C2c3ccccc3C(=O)N(CC(C)C)C2c2cccs2)cc1OC (stereo not given),98% (active),6% (inactive),3% (inactive),100% (active),inactive,inactive,inactive,inactive
COc1c(C2CCN(CCCCNC(=O)c3noc(-c4ccc(C#N)cc4)n3)CC2)ccc2c1CCCC2,-2% (inactive),32% (inactive),-1% (inactive),99% (active),inactive,inactive,inactive,inactive
CC(C)C1CCc2nc(N)nc(N)c2C1 (stereo not given),-2% (inactive),70% (active),-5% (inactive),95% (active),inactive,inactive,inactive,inactive
COc1ccccc1C1CCN(C2CCC(NC(=O)/C=C/c3cc(F)cc(F)c3)CC2)CC1 (stereo not given),15% (inactive),45% (inactive),0% (inactive),91% (active),inactive,inactive,inactive,inactive
Cc1[nH]c(C)c(-c2ccc(CCc3ccc(N)cc3)cc2)c(=O)c1Cl,97% (active),2% (inactive),5% (inactive),97% (active),inactive,inactive,inactive,inactive
COc1ccc2nccc([C@@H](O)CN3CCC(NCc4ccc5c(c4)nnn5C(C)C)CC3)c2c1,40% (inactive),15% (inactive),0% (inactive),100% (active),inactive,inactive,inactive,inactive
O=C(Nc1cccc(CN2CCCN(Cc3ccc(O)cc3)CC2)c1)c1cccc(Cl)c1,41% (inactive),10% (inactive),5% (inactive),96% (active),inactive,inactive,inactive,inactive
COc1ccc(NC(=O)C2CCN(CCCCCNC(=O)/C=C/c3ccc(Cl)c(Cl)c3)CC2)cc1,-4% (inactive),26% (inactive),6% (inactive),98% (active),inactive,inactive,inactive,inactive
COc1ccc(NC(=O)c2cc(-c3ccc(NC(C)=O)cc3)cnc2N)cc1,5% (inactive),10% (inactive),4% (inactive),98% (active),inactive,inactive,inactive,inactive
Cc1cc(CNCCCCCCCNCc2cccc([N+](=O)[O-])c2)ccc1O,-5% (inactive),6% (inactive),-1% (inactive),100% (active),inactive,inactive,inactive,inactive
O=C(Nc1ccccc1O)c1ccc(Oc2cccc(C(=O)Nc3ccccc3O)c2)cc1,70% (active),33% (inactive),-1% (inactive),97% (active),inactive,inactive,inactive,inactive
Cc1cc(-c2ccc(O)c(CNC3CCCCC3)c2)cnc1N,100% (active),27% (inactive),-4% (inactive),102% (active),inactive,inactive,inactive,inactive
CCCc1cc(Cc2cnc(N)nc2N)cc(CCC)c1OC,1% (inactive),18% (inactive),1% (inactive),92% (active),inactive,inactive,inactive,inactive
FC(F)(F)c1cccc(C=NNc2nc3ccccc3[nH]2)c1,99% (active),1% (inactive),0% (inactive),101% (active),inactive,inactive,inactive,inactive
COc1cccc(NC(=O)c2ccc(NCCCN3CC(C)CC(C)C3)c([N+](=O)[O-])c2)c1 (stereo not given),68% (active),14% (inactive),-4% (inactive),100% (active),inactive,inactive,inactive,inactive
O=C(Nc1cc(Cl)ccc1O)c1ccc(Oc2ccc(C(=O)Nc3cc(Cl)ccc3O)cc2)cc1,91% (active),32% (inactive),-3% (inactive),97% (active),inactive,inactive,inactive,inactive
